HP1b chromo inh – inhibitors of HP1-beta chromodomain binding to methylated histone tails; P83916; Potency, µM (top dose mostly 114 µM), for inactives: top-dose activity change, negative = inhibition, hits mostly inhibitors; AID 540317; 390,000 tested, 0.56% active; AlphaScreen HP1-beta / biotin-H3K9me3 peptide binding; note: potency is the fitted concentration of half-maximal effect; nearly all actives have a fitted effect of over 70% in size
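AlphaScreen: HP1-beta (50 nM) preformed 30 min with biotin-H3(1-18)K9me3 peptide (50 nM) in PBS pH 7.4, 0.01% Tween-20. Compound added for 30 min at RT, then streptavidin donor/nickel chelate acceptor beads (10 ug/mL) for 30 min.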
BAZ2B inh – inhibitors of human BAZ2B bromodomain; 360,000 tested, 4.4% active; Potency, µM (highest dose often 114 µM), for the others: at the highest dose activity change, negative = inhibition, usual class: inhibitors; AlphaScreen BAZ2B-H3K14Ac peptide displacement; note: potency is the fitted concentration of half-maximal effect; % is set by controls: 0 for no effect and ±100 for the full control effect; nearly all actives have a fitted effect of over 60% in size
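Compounds, titrated to a top concentration of 110 uM, were incubated 30 min at room temperature with preformed BAZ2B/acetyl-K14 H3 peptide complex (50 nM each). Proximity signal was measured by AlphaScreen after 20 min with beads.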
PI5P4Ka inh – blocks human PI5P4K alpha kinase activity; max response, %; 330,000 tested, 1.2% active; AID 652105; PI5P4Kalpha enzyme, ADP-Glo luminescence, 60 min; active compounds read low; P48426; active = max response of -50% or lower; inconclusive = between -30% and -50%; inactive = -30% or higher; note: value at the top dose of about 77 µM; % is set by controls: 0 for no effect and ±100 for the full control effect
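Single end-point luminescence (ADP-Glo) quantified ADP from PI5P4Kalpha turnover; ATP 5 microM final, 1 h at RT, 0.1% CHAPS and 0.28 mM EGTA in HEPES pH 7.4.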
G9a inh – G9a (human) methyltransferase inhibition; G9a H3K9 monomethylation, AlphaScreen, 2 h; Q96KQ7; 350,000 tested, 8.8% active; Potency, µM (top dose mostly 102 µM), without a hit: at the highest dose activity, negative = inhibition, most hits filed as inhibitors; note: potency is the fitted concentration of half-maximal effect; % is set by controls: 0 for no effect and ±100 for the full control effect; nearly all actives have a fitted effect of over 75% in size
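Readings reflect AlphaScreen signal from monomethyl-H3K9 antibody detection. HMT at 20 nM; substrate b-H3K9 500 nM; cofactor SAM 20 uM; 2 h RT reaction; compounds tested as titrations in qHTS with 15 min preincubation.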
JMJD2A Tudor – blocks the human JMJD2A Tudor domain. O75164. AlphaScreen JMJD2A-Tudor / H3K4me3 peptide binding. Potency, µM (doses to about 114 µM), for the others: top-dose activity change, negative = inhibition, hits mostly inhibitors. 390,000 tested, 4.4% active; note: potency is the fitted concentration of half-maximal effect; % is set by controls: 0 for no effect and ±100 for the full control effect; nearly all actives have a fitted effect of over 50% in size
PLK1 PBD block – blocks phosphopeptide binding to human PLK1 polo-box domain; P53350; Plk1 PBD binding of FITC phosphopeptide, fluorescence polarization; Potency, µM, for inactives: max response, negative = inhibition, hits mostly inhibitors; 360,000 tested, 2.8% active; AID 720504; note: potency is the fitted concentration of half-maximal effect; series mostly up to about 57 µM; % is set by controls: 0 for no effect and ±100 for the full control effect; nearly all actives have a fitted effect of over 65% in size
Target sequence (P53350 whole entry, looked up, the tested form may be a part): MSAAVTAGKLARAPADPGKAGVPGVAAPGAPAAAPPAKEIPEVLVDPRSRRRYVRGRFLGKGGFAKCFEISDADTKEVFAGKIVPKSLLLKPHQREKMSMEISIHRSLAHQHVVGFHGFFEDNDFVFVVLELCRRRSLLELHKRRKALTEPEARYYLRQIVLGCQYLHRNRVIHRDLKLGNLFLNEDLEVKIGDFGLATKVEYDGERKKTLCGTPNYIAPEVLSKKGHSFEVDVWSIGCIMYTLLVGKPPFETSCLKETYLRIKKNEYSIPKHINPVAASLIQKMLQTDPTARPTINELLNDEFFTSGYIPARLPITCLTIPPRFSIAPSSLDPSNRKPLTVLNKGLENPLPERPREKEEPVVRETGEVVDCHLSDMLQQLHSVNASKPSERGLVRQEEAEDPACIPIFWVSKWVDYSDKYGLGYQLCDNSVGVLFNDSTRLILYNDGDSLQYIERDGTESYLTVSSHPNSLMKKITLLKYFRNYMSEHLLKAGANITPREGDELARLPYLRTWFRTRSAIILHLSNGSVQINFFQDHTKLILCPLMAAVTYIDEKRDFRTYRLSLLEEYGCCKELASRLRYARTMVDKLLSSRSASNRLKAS
* hit, by the source's call; ? = inconclusive; . = no result given; ! = repeats disagree; [ ] = another dose, or the depositor's remark. An excerpt weighted towards active compounds, which were near 12% of everything screened. Unless noted, calls come from the whole dose curve; as a rule, active = well fitted curve in the direction sought with a large enough effect; inconclusive = small, poorly fitted or top-dose-only effect, or another doubt; inactive = no such curve, though single readings can be large; an effect the other way counts as inactive or inconclusive.

SMILES	HP1b chromo inh	BAZ2B inh	PI5P4Ka inh	G9a inh	JMJD2A Tudor	PLK1 PBD block
COc1ccc(Nc2nc(NCC3CCCO3)c3ccccc3n2)c(OC)c1 (stereo not drawn)	-5%	?	-16	45µM*	?	-12%
COc1ccc(-n2c(=O)c(-c3ccc(F)c(F)c3)nc3cncnc32)cc1	.	.	.	-1%[0.501 µM]	.	.
COc1ccc(C)cc1NC(=O)CSCc1cc(=O)n2c(C)csc2n1	45%	79µM*	0	-3%	0%	-5%
COc1ccc(CCN2C(=O)CN(C3CCC(C)CC3)C(=O)C2c2ccc(OC(C)C)c(OC)c2)cc1OC (stereo not drawn)	33%	-18%	.	-25%[59 µM]	-27%	.
COc1ccc(CNC(=O)Nc2ccccc2)cc1	-13%	6%	-22	.	-26%[11.4 µM]	12µM*
O=C(NCc1cccs1)c1ccc2c(c1)N(Cc1cccc(F)c1)C(=O)c1ccccc1S2	33%	0%	.	-23%[59 µM]	-7%	.
CCCn1nnc(NC(=S)NC(=O)Cc2ccccc2)n1	22%	-1%	3	32µM*	-1%	-2%
COc1ccccc1N(C)S(=O)(=O)c1ccc(C(=O)Nc2ccc(N3CCOCC3)cc2)cc1	0%	?	-3	40µM*	?	6%
COc1ccccc1C(=O)C1CCCN(C(=O)c2cn3cc(Cl)ccc3n2)C1 (stereo not drawn)	34%	-26%	2	28µM*	-6%	4%
CSc1ccc(C=NNc2ccc(S(=O)(=O)Nc3ccccc3C(=O)O)cc2[N+](=O)[O-])cc1	20µM*	.	-53*	.	20µM*	?
COc1cccc(-c2nc(S(=O)(=O)c3ccccc3)c(N3CCC(C)CC3)o2)c1	9%	?	.	18µM*	?	.
COc1ccc(CNC(=O)Cn2cc(C(F)(F)F)ccc2=O)cc1	16%	12%	10	50µM*	-11%	3%
COc1ccc(-c2csc(NC(=O)C3CC(=O)N(Cc4ccccc4)C3)n2)cc1OC (stereo not drawn)	-24%	?	0	50µM*	?	-6%
CC(=O)NC(CCS(C)(=O)=O)C(=O)Nc1nccs1 (stereo not drawn)	-10%	-30%	4	?	10%[11.4 µM]	27µM*
COC(=O)C(NNc1ccccc1)(NC(=O)c1cccc(F)c1)C(F)(F)F (stereo not drawn)	35%	?	.	2.2µM*	-11%	-8%
COc1ccc(N2CC(C(=O)Nc3nnc(SCc4ccccn4)s3)CC2=O)cc1 (stereo not drawn)	22%	-6%	?	50µM*	-15%	-12%
Cc1cccc(NC(=O)C2CCN(C(=O)c3ccc(F)cc3)CC2)n1	45%	8%	-3	-3%	-8%	2%
C=CCN(c1ccccc1OC)S(=O)(=O)c1cccc(C(=O)OCC(=O)c2c(N)n(C)c(=O)n(C)c2=O)c1	-1%	.	-1	.	-29%	-1%
CC(C)(C)n1cnc2cc(NC(=O)c3ccc(Cl)cc3)ccc21	43%	-11%	2	7%	-13%	-7%
Cc1cc(C)nc(CCNC(=O)CC2C(=O)NCCN2Cc2ccc(F)cc2Cl)n1 (stereo not drawn)	16%	-5%	-2	45µM*	-7%	-9%
COc1ccc(OC)c(CN2CCC(C(=O)N3CCOCC3)CC2)c1	?	?	2	10µM*	2.2µM*	-15%
O=C(C1CCN(c2nnc(-n3cccc3)s2)CC1)N1CCN(Cc2ccc3c(c2)OCO3)CC1	26%	?	-4	?	-30%	-9%
COc1ccc(OC)c2sc(Cl)nc12	-4%	9%	-2	28µM*	4%	19µM*
O=C1C(=O)N(CCCn2ccnc2)C(c2cccc(Br)c2)/C1=C(\O)c1ccc2c(c1)OCCO2 (stereo not drawn)	13%	-5%	0	?	?	30µM*
O=C(NNC(=O)c1cc2ccccc2o1)c1ccc(F)cc1	25%	-4%	-9	-8%[0.501 µM]	-6%	-17%
SMILES	HP1b chromo inh	BAZ2B inh	PI5P4Ka inh	G9a inh	JMJD2A Tudor	PLK1 PBD block
Cc1nc(NC(=O)c2ccccc2)sc1-c1csc(Nc2ccc(F)cc2)n1	.	?	.	32µM*	.	.
Cc1cc(C(=O)COC(=O)c2ccc3c(c2)OCO3)c(C)n1CC1CCCO1 (stereo not drawn)	44%	?	-4	50µM*	-3%	-10%
Cc1ccc(S(=O)(=O)Nc2ccc(Nc3ccccc3)cc2)cc1	-14%	?	-5	.	?	7%
Cc1ccc(NC(=O)N2CCc3ccccc32)cc1C	49%	0%	0	7%	3%	-9%
COc1ccc(S(=O)(=O)N2CCOCC2)cc1NC(=O)Cc1cccs1	18%	5%	-14	-4%[2.33 µM]	-12%	-11%
O=C(CSc1ccc(Cl)cc1)NCc1ccco1	38%	-34%	-2	.	-15%	-5%
Cc1occc(=O)c1OC(=O)Nc1ccc(Cl)c(Cl)c1	5%	-1%	-3	?	25µM*	-11%
COc1cc(C2C(C(C)=O)=C(O)C(=O)N2c2ccc(Br)cn2)ccc1O (stereo not drawn)	-1%	?	-3	2%[0.0925 µM]	89µM*	-11%
CCCCC(=O)NNC(=S)NC(=O)c1cccc([N+](=O)[O-])c1	?	?	.	.	22µM*	?
COc1ccc(Cl)cc1C(=O)n1cnc2ccccc21	41%	-9%	-6	-7%	-2%	-9%
CCc1nn2c(=O)cc(COC(=O)c3ccccc3NC(=O)COc3ccc(C)c(C)c3)nc2s1	32%	-8%	.	-2%[12.7 µM]	-2%	.
S=c1[nH]nc(COc2ccc(Cl)cc2Cl)n1-c1ccccc1	30%	-30%	1	10µM*	-34%	-16%
CC[C@H](C)C(=O)O[C@@H]1C[C@H](C)C=C2C=C[C@H](C)[C@@H](CC[C@H]3C[C@@H](O)CC(=O)O3)[C@H]21	.	.	.	20%[21.5 µM]	.	.
CCOC(=O)c1c(C)oc2ccc(OCc3cc(C(=O)OC)oc3C)cc12	24%	21%	-1	21%[59 µM]	-10%[11.4 µM]	27µM*
Fc1ccccc1-c1nc(N2CCN(c3cccc(Cl)c3)CC2)c2ccccc2n1	43%	3%	.	5%[59 µM]	6%	.
COc1cc(-c2noc(CCC(=O)Nc3cc(C)ccc3C)n2)cc(OC)c1OC	5%	-4%	.	-32%[59 µM]	-19%	.
Nc1nonc1-n1nnc(C(=O)N/N=C/c2ccco2)c1CSc1ccc(Cl)cc1	.	.	-15	.	.	-1%
Cc1ccc2oc(C(=O)Nc3cccc(Cl)c3)cc(=O)c2c1	27%	-14%	.	9%[59 µM]	-16%	.
Cn1c(=O)cc(OCC(=O)NCCCN2CCN(c3cccc(Cl)c3)CC2)c2ccccc21	17%	-29%	-5	50µM*	-35%	-18%
COc1ccc(-c2cccc(-c3cc(=O)oc4cc(OC)cc(OC)c34)c2)cc1	24%	.	1	.	-18%	-6%

Bioassay records deposited in PubChem BioAssay by National Center for Advancing Translational Sciences (NCATS).
